Measured values: PubChem BioAssay AID651815 (National Center for Advancing Translational Sciences (NCATS), 2012)
In all, about 2,100 compounds went through this assay and about 1,100 (52%) were called active. Another 29% or so got no clear call; they are omitted. Calls come from the whole dose curve; as a rule, active = well fitted inhibition curve with a large enough effect; inconclusive = small, poorly fitted or top-dose-only effect; inactive = no such curve, though single readings can be large or run the other way. So high a share suggests a set chosen from earlier hits. The list shows a part of the results.

What follows are molecules tested against DNA dC->dU-editing enzyme APOBEC-3F (Homo sapiens) (UniProt Q8IUX4) (assay: qHTS for inhibitors of Vif-A3F interactions: Cherry picks counterscreen). Settings: HeLa A3F-eYFP/Vif cells, eYFP fluorescence, 24 h; series mostly up to 46.1 µM.
How it was run: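 Rescue of Vif-driven A3F-eYFP degradation read as cellular eYFP fluorescence after 24 h compound exposure (several concentrations) in stable HeLa cells; MG132 (2 mM stock) as positive control.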
Note: nearly all actives have a fitted effect of over 65% in size.
Potency is the fitted concentration of half-maximal effect.

Chain of DNA dC->dU-editing enzyme APOBEC-3F (Homo sapiens) (Q8IUX4 whole entry, looked up): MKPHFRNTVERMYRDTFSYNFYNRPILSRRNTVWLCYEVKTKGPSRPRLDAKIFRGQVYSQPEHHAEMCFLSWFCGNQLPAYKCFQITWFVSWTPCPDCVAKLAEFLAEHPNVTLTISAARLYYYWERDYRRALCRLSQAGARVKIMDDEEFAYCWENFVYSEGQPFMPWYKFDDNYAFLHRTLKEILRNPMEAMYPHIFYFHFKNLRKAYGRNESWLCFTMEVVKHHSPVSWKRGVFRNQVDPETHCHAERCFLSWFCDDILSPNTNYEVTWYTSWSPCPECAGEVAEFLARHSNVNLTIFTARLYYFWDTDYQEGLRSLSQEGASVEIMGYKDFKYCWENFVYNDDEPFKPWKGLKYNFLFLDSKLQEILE

Row | Compound | Potency
1 | COc1ccc(COn2c(=O)c(C)[n+]([O-])c3ccccc32)cc1OC | inactive
2 | c1ccc(N=Nc2ccc3cccccc2-3)cc1 | 15.8 µM (active)
3 | O=C(c1[nH]c(C(F)(F)F)nc1-c1ccccc1)N1CCN(c2ccccc2)CC1 | 2.23 µM (active)
4 | COc1ccc(C)c(Cn2c(-c3nonc3N)nc3ccccc32)c1 | 1.58 µM (active)
5 | Cc1cc(NC(=O)NC(=O)c2ccccc2NC(=O)C(C)N)ccc1Oc1ncc(Br)cn1 (centres undefined) | 3.14 µM (active)
6 | CCC(=O)NC(=S)Nc1cccc(Cl)c1N1CCCC1 | inactive
7 | CCCOc1cc(N(CC)CC)ccc1/C=C(/C#N)c1nc2ccc(C)cc2[nH]1 | inactive
8 | COc1cc(C(=O)NCC(=O)N2CCN(S(=O)(=O)c3cc(C)ccc3C)CC2)cc(OC)c1OC | 3.96 µM (active)
9 | CN1/C(=C\C=C2/SC(=S)N(CC(=O)O)C2=O)C(C)(C)c2ccccc21 | inactive
10 | CCNc1cc(N2CCN(C3CCCCC3)CC2)c2noc3c2c1C(=O)c1ccccc1-3 | 13 µM (active)
11 | CCn1ncc(/C=N\NC(=O)c2csc3ccccc23)c1C | 2.5 µM (active)
12 | Cc1ccc2c(c1)Sc1c(ccc3ccccc13)N2 | 16.4 µM (active)
13 | CCOC(=O)c1c(Nc2ccc(Cl)cc2)sc(/C=C2\C=Nc3ccccc32)c1O | 14.6 µM (active)
14 | CC1(C(=O)NCc2ccco2)Cc2c(-c3cccc(C(N)=O)c3)ccnc2O1 (centres undefined) | 14 µM (active)
15 | COc1cc(C2Nc3ccc4ncccc4c3C3=C2C(=O)CCC3)cc(OC)c1O (centres undefined) | 15.8 µM (active)
16 | Cc1ccc(N=C2NC(=O)/C(=C/c3cn(C)c4ccccc34)S2)cc1C | 15.8 µM (active)
17 | Oc1sc(C=Nc2ccccc2)c2ccccc12 | 23.1 µM (active)
18 | CCCc1nc2c(C)cc(Br)cn2c1Cc1ccccc1 | inactive
19 | COC(=O)C1CCC(=O)N1C(c1ccc(OC)cc1)c1cc(OC)c(OC)c(OC)c1 (centres undefined) | 0.79 µM (active)
20 | O=C(NCc1cccnc1)c1cccc(NS(=O)(=O)c2ccc(Br)cc2)c1 | 6.27 µM (active)
21 | Cc1ccc(NC(=O)Cc2ccc(-n3cccc3)cc2)c(C)c1 | inactive
22 | Cc1sc2nc(CSc3nnnn3-c3ccc(Cl)cc3)[nH]c(=O)c2c1C | inactive
23 | CCCSc1ncc(Cl)c(C(=O)Nc2sc3c(c2C(N)=O)CCCC3)n1 | 18.4 µM (active)

Row | Compound | Potency
24 | CCOc1ccccc1NC(=O)Cn1nnc(C(=O)NCc2cccs2)c1N | 1.46 µM (active)
25 | CCOc1cccc(-n2nnnc2-c2ccc(OC)cc2)c1 | 4.44 µM (active)
26 | Cc1cc(N2CCN(c3ccc([N+](=O)[O-])c4cccnc34)CC2)c2ccccc2n1 | 20.6 µM (active)
27 | CCCCN1C(=O)/C(=C/C=C2/CC(C)(C)CN2C)SC1=S | inactive
28 | Cc1cccc(N=C2NC(=O)/C(=C/c3cccn3C)S2)c1 | inactive
29 | O=C(C(=O)N1CCN(c2ccccc2Cl)CC1)c1c[nH]c2ccccc12 | inactive
30 | O=C(NCc1ccc2c(c1)OCO2)c1cc([N+](=O)[O-])ccc1N1CCCCC1 | 1.58 µM (active)
31 | Cc1cc(Br)ccc1SCC(=O)OC/C(O)=C(\C#N)c1nc2ccccc2[nH]1 | inactive
32 | CCOC(=O)N1CCN(/C=C(\C#N)c2nc3ccccc3s2)CC1 | 18.4 µM (active)
33 | CCN(CC)c1ccc(/C=C/c2ccccn2)cc1 | 20.6 µM (active)
34 | CCOc1ccc2nc(NC(=O)c3nc(SC(C)C)ncc3Cl)sc2c1 | 11.6 µM (active)
35 | CC(C)CN(CC(C)C)S(=O)(=O)c1ccc(C(=O)Nc2sc3c(c2C(N)=O)CCN(C(C)C)C3)cc1 | 20.6 µM (active)
36 | S=C(NCCSCc1ccc(Cl)cc1)Nc1ccccc1 | inactive
37 | Nc1c(C(=O)Nc2ccc(F)cc2)sc2nc(-c3cccs3)cc(C(F)(F)F)c12 | 2.91 µM (active)
38 | COc1ccc(NC(=O)c2sc3nc(-c4ccc(OC)cc4)cc(C(F)(F)F)c3c2N)cc1 | 7.31 µM (active)
39 | c1ccc(-c2cnn3c(-c4ccccc4)c(-c4ccccc4)nc3n2)cc1 | 0.461 µM (active)
40 | Cc1ccc(F)c(S(=O)(=O)NC(=O)C2(C)CCN2C(=O)Cc2ccc(Cl)cc2Cl)c1 (centres undefined) | inactive
41 | CC(=O)c1cccc(-c2ccnc3c2CC(C(=O)NCc2ccc(F)c(F)c2)O3)c1 (centres undefined) | 3.96 µM (active)
42 | O=C1/C(=C/c2ccc(N3CCCC3)cc2)NC(=S)N1C1CC1 | 14.6 µM (active)
43 | COc1ccc(N2C(=O)CC(Sc3nc(C)c4c(n3)CCCC4)C2=O)cc1 (centres undefined) | 15.8 µM (active)
44 | CCOC(=O)c1csc(NC(=O)c2cc(-c3ccccn3)nc3ccccc23)n1 | inactive
45 | CCN(CC)C(=O)Cn1c(C)c(/C=C/c2cc[n+](C)cc2)c2ccccc21 | 7.9 µM (active)
46 | COc1cc(/C=C(\C#N)c2nc3ccccc3s2)ccc1OCC(=O)Nc1ccccc1 | 15.8 µM (active)

Row | Compound | Potency
47 | CN(C)c1ccc(/C=N/NC(=O)c2ccccc2Cl)cc1 | 3.53 µM (active)
48 | Nc1nonc1-c1nc2ccccc2n1Cc1ccc(F)cc1 | 8.86 µM (active)
49 | Nc1c(C(=O)c2ccccc2)sc2snc(SCC(=O)c3ccccc3)c12 | 15.8 µM (active)
50 | CCN1C(=O)/C(=C/c2ccc(N3CCCC3)cc2)NC1=S | 20.6 µM (active)
51 | CCN(CC)c1nc(C)c(C(=S)Nc2cc([N+](=O)[O-])ccc2Cl)s1 | inactive
52 | C=CCOC(=O)C1=C(C)NC(C)=C(C(=O)OCC=C)C1c1cn(-c2ccccc2)nc1-c1ccco1 | inactive
53 | CCN(CC)CCCNc1ccc2ncn3c4ccc(O)cc4c(=O)c1c23 | 20.6 µM (active)
54 | Nc1cccc(CCc2nc3cc4ccccc4cc3[nH]2)c1 | 4.44 µM (active)
55 | Cc1ccc2nc(-c3ccccn3)c(Nc3ccccc3C)n2c1 | inactive
56 | COc1cc(OC)c(C2Nc3cccc4cccc(c34)N2)c(OC)c1 | inactive
57 | CCOc1ccc(NC(=O)Cn2c(=O)n(Cc3ccc(C(=O)NCc4ccc(C)cc4)cc3)c(=O)c3ccccc32)cc1 | 14.6 µM (active)
58 | CCOCCC(=O)Nc1ccc2c(c1)c(=O)n(C)n2C/C=C/c1ccccc1 | 15.8 µM (active)
59 | N#CC1=C(N)Oc2cc(N)ccc2C1c1cccc(F)c1 (centres undefined) | 2.5 µM (active)
60 | O=C(NCc1ccccc1Cl)c1cccc2c1C(=O)c1ccc(-c3ccc(OC(F)(F)F)cc3)cc1S2(=O)=O | 16.4 µM (active)
61 | CCCCCCc1cc2cc(-c3nnc(-c4ccccc4O)o3)c(=O)oc2cc1O | inactive
62 | O=C(NCc1cc(C(F)(F)F)ccc1Cl)c1cccc2c1C(=O)c1ccc(N3CCC(Cc4ccccc4)CC3)cc1S2(=O)=O | 14 µM (active)
63 | O=[N+]([O-])c1ccc(N=Nc2ccc(O)c3ccccc23)cc1 | inactive
64 | CCCSc1nnc(N2C(=O)C(O)=C(C(=O)c3ccco3)C2c2ccccc2F)s1 (centres undefined) | inactive
65 | Nc1c(C(=O)Nc2ccc(S(=O)(=O)N3CCCC3)cc2)sc2nc3ccc(OC(F)(F)F)cc3cc12 | 23.1 µM (active)
66 | O=C(N/N=C/C=C/c1ccco1)c1ccncc1 | inactive
67 | CN(C)c1ccc(/C=C/c2ccnc3cc(Cl)ccc23)cc1 | 2.91 µM (active)
68 | CC(=O)Nc1ccc(-c2ccnc3c2CC(C(=O)Nc2cccc(N(C)C)c2)O3)cc1 (centres undefined) | 12.5 µM (active)
69 | N#CC1=C(N)C(C#N)(C#N)[C@H](c2c(F)cccc2F)[C@H]2CC3(CC=C12)OCCO3 | 16.4 µM (active)

Row | Compound | Potency
70 | CN(C)c1ccc(/C=C/C(=O)c2ccc(O)cc2)cc1 | 4.61 µM (active)
71 | COc1ccccc1OCC(=O)N/N=C/C=C/c1ccc([N+](=O)[O-])o1 | 16.4 µM (active)
72 | CCOc1ccc(C(=O)COC(=O)Cc2n[nH]c(=O)c3ccccc23)cc1 | 4.44 µM (active)
73 | O=[N+]([O-])c1ccc(/C=C/C2=NN(c3ccccc3)C(c3ccco3)C2)o1 (centres undefined) | 5.17 µM (active)
74 | COc1ccc(OC)c(/C=C/c2nc3ccccc3[nH]c2=O)c1 | 5.8 µM (active)
75 | CCN(Cc1ccccc1)c1ccc(/C=C(\C#N)c2ccccn2)cc1 | inactive
76 | COc1ccc(C(=O)c2sc3nc(-c4ccc(C)cc4)cc(C(F)(F)F)c3c2N)cc1 | 5.17 µM (active)
77 | COc1cc(/C=N/Nc2cc(C)nc(NS(=O)(=O)c3ccccc3)n2)ccc1O | inactive
78 | CN1/C(=C\C=C(C#N)C#N)C(C)(C)c2ccccc21 | 16.4 µM (active)
79 | COc1ccc2c(c1)/C(=C/c1cc(OC)c(OC)c(OC)c1)C(=O)N2 | 2.23 µM (active)
80 | CCOC(=O)c1ccc(Nc2nc3ccccc3nc2NS(=O)(=O)c2ccc(Cl)cc2)cc1 | 14.6 µM (active)
81 | CNC(=O)C(Sc1nc(C)nc2c1oc1ccccc12)C(C)=O (centres undefined) | inactive
82 | COc1ccc(-c2ccc3c(c2)S(=O)(=O)c2cccc(C(=O)NCCOc4ccccc4)c2C3=O)cc1OC | 14 µM (active)
83 | O=C1/C(=C/c2c[nH]c3ccccc23)CCC/C1=C\c1c[nH]c2ccccc12 | 23.1 µM (active)
84 | CO/N=C\CC(=O)Nc1ccc(Cl)c(Cl)c1 | 9.94 µM (active)
85 | O=C(CCCCl)Oc1ccc2cc(-c3ccc4ccccc4n3)c(=O)oc2c1 | inactive
86 | CN1/C(=C/C=C(/C#N)C(N)=O)C(C)(C)c2ccccc21 | 7.04 µM (active)
87 | COc1cc(/C=C(/C#N)c2nc3ccccc3[nH]2)ccc1OC(=O)c1ccco1 | inactive
88 | Cn1ccnc1Sc1nc2ccccc2nc1NS(=O)(=O)c1ccccc1 | 16.4 µM (active)
89 | CC(=O)Nc1ccc(NC(=O)C/C(C)=N/NC(N)=S)cc1 | inactive
